Data taken from PubChem BioAssay AID1851 (National Center for Advancing Translational Sciences (NCATS), 2009).
About 5,700 (36%) of roughly 16,000 compounds were called active. Inconclusive results (about 24%) are left out. The list shows a part of the results. Values without a mark were called inactive. The call rests on the fitted dose curve; in most records, active means well fitted curve in the direction sought with a large enough effect; inconclusive means small, poorly fitted or top-dose-only effect, or effect the other way; inactive means no such curve, though single readings can be large or run the other way.

Each molecule was assayed against Cytochrome P450 1A2 (Homo sapiens) (UniProt P05177) (assay: Cytochrome panel assay with activity outcomes). Conditions: recombinant CYP, pro-luciferin dealkylation, luminescence, p450-cyp1a2; series mostly up to 57.1 µM.
On the % scale 0 is the no-effect control and ±100 the full control effect.

Cytochrome P450 1A2 (Homo sapiens), sequence (P05177 whole entry, looked up): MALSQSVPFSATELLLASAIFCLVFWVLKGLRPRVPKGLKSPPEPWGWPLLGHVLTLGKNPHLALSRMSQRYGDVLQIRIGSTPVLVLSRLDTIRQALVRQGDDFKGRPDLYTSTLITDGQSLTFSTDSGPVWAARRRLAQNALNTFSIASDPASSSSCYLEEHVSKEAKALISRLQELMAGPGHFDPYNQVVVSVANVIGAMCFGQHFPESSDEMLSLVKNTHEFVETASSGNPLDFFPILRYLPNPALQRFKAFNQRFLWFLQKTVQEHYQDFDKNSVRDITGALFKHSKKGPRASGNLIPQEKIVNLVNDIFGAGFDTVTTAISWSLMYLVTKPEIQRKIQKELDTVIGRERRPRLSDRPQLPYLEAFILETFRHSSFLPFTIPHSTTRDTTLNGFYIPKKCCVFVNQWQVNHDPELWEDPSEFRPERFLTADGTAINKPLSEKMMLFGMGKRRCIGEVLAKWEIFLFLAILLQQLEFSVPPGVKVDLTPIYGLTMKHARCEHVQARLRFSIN

Structure (SMILES) | AC50 | activity, negative = inhibition
Cc1ccnc(N)c1 | inactive | –
Cc1cc(-c2cccc([N+](=O)[O-])c2)nc2ccc3ccccc3c12 | 0.631 µM (active) | –
O=C(O/N=C\c1ccc(N2CCCCC2)c([N+](=O)[O-])c1)c1c(F)cccc1F | 0.708 µM (active) | –
COc1cccc(-c2nccc(NCc3ccc(OC)cc3OC)n2)c1 | 1 µM (active) | –
CN(C)c1ccccc1CN1CCCN(Cc2ccccc2N(C)C)C1c1ccncc1 | – | 3.06% [at 11.4 µM]
CCOC(=O)CC1C(=O)NCCN1S(=O)(=O)c1ccccc1Cl (stereo unspecified) | inactive | –
CCNC(=O)NC1(C(=O)Nc2ccc3c(c2)OCCO3)CCCCC1 | inactive | –
N#C[C@H]1CN[C@H](N)N[C@@H]1N | – | -11.6% [at 2.29 µM]
O=C(CCc1nc(-c2ccccc2)c(-c2ccccc2)o1)OCc1ccc(Cl)cc1 | 14.1 µM (active) | –
COc1ccc(Oc2ncc3nc(C)c(=O)n(-c4ccc(OC)cc4)c3n2)cc1 | 15.8 µM (active) | –
COc1cccc(/C=c2/s/c(=C(\C#N)C(=O)N3CCOCC3)n(-c3ccccc3)c2=O)c1 | inactive | –
N#CC(c1ccccn1)(c1ncc(C(F)(F)F)cc1Cl)N1CCOCC1 (stereo unspecified) | inactive | –
C=C[C@H](N)CCC(=O)O | inactive | –
CC(C)(C)NC(=O)CSC(=Nc1ccc(F)cc1)NC#N | 2.51 µM (active) | –
CCCCC1(C)Nc2ccccc2-c2nc3ccccc3n21 (stereo unspecified) | 14.1 µM (active) | –
c1ccc2c(c1)-c1nc3ccccc3cc1[C@H]2N1CCOCC1 | 1.26 µM (active) | –
Cc1[nH]nc2nc(SCC(=O)NCC3CCCO3)n(-c3ccc(Br)cc3)c(=N)c12 (stereo unspecified) | 10 µM (active) | –
O=C(Cn1ccnc1[N+](=O)[O-])NCCO | inactive | –
Cc1cccc(NC(=O)CCSc2nc(C)cc(C)n2)c1 | 14.1 µM (active) | –
CO[C@@H]1COC(=O)C/C=C\[C@@H](C)COC(=O)[C@H](COCc2ccccc2)NC(=O)C/C=C\[C@H]1C | – | -7.1% [at 11.4 µM]
O=[N+]([O-])C1=CC=C2C(=NC3(CCCCC3)N2O)C1=NC1CCCCC1 | 10 µM (active) | –
O=C(Nc1cccc(-c2nc3ccccc3s2)c1)c1ccc2c(c1)OCO2 | 2 µM (active) | –
COc1ccc(N2C(=O)CCC(C(=O)O)C2c2ccc(F)cc2)cc1 (stereo unspecified) | inactive | –

Structure (SMILES) | AC50 | activity, negative = inhibition
N[C@@](CCc1ccccc1)(C(=O)O)c1ccccc1 | – | -9.59% [at 11.4 µM]
COc1ccc(C2CC(=O)c3cnc(Nc4cc(C)cc(C)c4)nc3C2)cc1 (stereo unspecified) | 14.1 µM (active) | –
C[C@@H]1C(=O)N(C)C(=O)c2nc[nH]c21 | inactive | –
CO[C@H]1COC(=O)C/C=C\[C@@H](C)COC(=O)[C@H]2CCCN2C(=O)C/C=C\[C@H]1C | – | 4.01% [at 11.4 µM]
CC(C)CN1CC[C@@]2(CCCN(C(=O)c3csnn3)C2)C1 | inactive | –
O=C(CSc1n[nH]c(-c2ccccc2O)n1)N1CCCc2ccccc21 | 2 µM (active) | –
CCOC(=O)c1c(C)nc2sc3c(=O)n(-c4ccc(OC)cc4)nnc3c2c1-c1ccc(OC)cc1 | inactive | –
CN1CCN(c2ccc([N+](=O)[O-])cc2NC(=O)c2ccccc2Cl)CC1 | inactive | –
CN(C)c1ncc2nc(-c3cccs3)c(=O)n(-c3ccccc3)c2n1 | 31.6 µM (active) | –
O=c1cc(CSc2nnc(-c3cccnc3)n2-c2ccccc2F)nc2sccn12 | inactive | –
CNc1ncnc2ccc(-c3ccccc3C#N)cc12 | 1 µM (active) | –
O=C(CSc1ccc(Cl)cc1)Nc1ccc(N2CCN(C(=O)c3ccc(Cl)cc3)CC2)cc1 | inactive | –
COc1cc(/C=N/NC(=O)c2cccnc2)ccc1OC(=O)c1ccco1 | 12.6 µM (active) | –
COc1ccc(CCCC(=O)NC2CCCCC2)cc1 | 25.1 µM (active) | –
CC1(C)OC(=O)NC1=O | inactive | –
O=C(NCc1cc(F)cc2c1OCCO2)[C@H]1C[C@@H]1[C@H](NP(=O)(c1ccccc1)c1ccccc1)c1ccccc1 | 15.8 µM (active) | –
Cc1cc([N+](=O)[O-])nn1CC(=O)NNC(=S)Nc1ccc(F)cc1 | inactive | –
COc1ccc(CNc2ccnc(-c3ccc4c(c3)OCO4)n2)c(OC)c1 | 1.26 µM (active) | –
CO/N=C(\C)CCN1CCCc2nc(C)c(C)cc21 | – | 2.07% [at 11.4 µM]
O=C(NC[C@@H](O)CO)c1c(I)c(C(=O)NC[C@@H](O)CO)c(I)c(N(CCO)C(=O)CO)c1I | inactive | –
Cc1occc1C(=O)NNC(=O)Cc1ccccc1 | inactive | –
NCCn1c(=O)c(CCc2ccccc2)nc2cncnc21 | 12.6 µM (active) | –
COC(=O)c1cc(OC)c(OC)cc1NC(=O)CSc1ccc(C)cc1 | 1.78 µM (active) | –
